Results filed as inconclusive are left out. Calls of active or inactive are those of the source. Unless noted, calls come from the whole dose curve; as a rule, active = well fitted curve in the direction sought with a large enough effect in the repeat runs; inconclusive = weak or mixed curves; inactive = no such curve, though single readings can be large; an effect the other way counts as inactive or inconclusive.
Tests used:
[1] = qHTS assay to identify small molecule agonists of H2AX (AID 1224845; active = well fitted activation curve with a large enough effect in the signal ratio in the repeat runs, not every such curve was filed as active; the % refers to the signal ratio)
Procedure, shortened: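 Wild-type CHO-K1 cells, plated overnight, exposed 3hr at 37C to 15 concentrations (0.76% DMSO final). Lysed, then HTRF anti-pH2AX (S139) cryptate and anti-H2AX-d2 antibodies, 24 hr room temperature; 665/620 nm emission read.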

[2] = qHTS assay to identify small molecule agonists of the hypoxia (HIF-1) signaling pathway (AID 1224846; active = well fitted activation curve with a large enough effect in the signal ratio in the repeat runs, not every such curve was filed as active; the % refers to the signal ratio)
Procedure, shortened: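 Beta-lactamase FRET read-out (CCF4-AM substrate) from ME-180 cells carrying an HRE-driven bla reporter, after 17 hrs compound exposure at 37C/5% CO2. Cells were seeded at 2,000 per well in 0.5% dialyzed FBS medium and preincubated 5 hrs.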

[3] = qHTS assay to identify small molecule antagonists of the estrogen related receptor (ERR) signaling pathway from Tox21 library (AID 1224848); note: nearly all actives have a fitted effect of over 50% in size; note: potency is the fitted concentration of half-maximal effect
Procedure, shortened: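 Quantitative high-throughput format: ERR reporter cells (2,000/well) pre-incubated 6 h, treated 18 h at 37 C with compounds in DMSO alongside positive and negative controls, then read by ONE-Glo luminescence.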

[4] = qHTS assay to identify small molecule agonists of the estrogen related receptor (ERR) signaling pathway from Tox21 library (AID 1224849; calls by dose curve; note: nearly all actives have a fitted effect of over 15% in size); details: ERR reporter cell line, ONE-Glo luciferase, 18 h; at 92.4 µM (top of the series) unless noted
Procedure, shortened: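 Luminescence readout (ONE-Glo, 30 min RT) after 18 h compound exposure at 37 C of NTP-supplied ERR reporter cells; cells were plated 6 h before compound addition by pin tool.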

[5] = qHTS RealTime-Glo MT Cell Viability Assay in HEK293 cells - 32 hour (AID 1224868); note: nearly all actives have a fitted effect of over 50% in size; note: potency is the fitted concentration of half-maximal effect; for activity change, negative = cytotoxic: top concentration of the series differs between compounds
Procedure, shortened: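 Tox21 10K qHTS, HEK293, 600 cells/well, RealTime-Glo reagent co-dispensed with cells; 5 h preincubation, compound by pintool, 37 C, luminescence at 0–40 h.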

[6] = A CellTox Green Cytotoxicity Assay to monitor cytotoxicity in HEK293 cells - 0 hour (AID 1224869); note: nearly all actives have a fitted effect of over 50% in size
Procedure, shortened: (§1)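 Read-out: fluorescence of a cell-impermeant cyanine dye staining DNA of dead cells, proportional to cytotoxicity. HEK293, 600 cells/well with reagent, compound (23 nL DMSO) added after 5 h; reads at 0, 8, 16, 24, 32, 40 h.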

[7] = qHTS RealTime-Glo MT Cell Viability Assay in HepG2 cells - 40 hour (AID 1224870); note: nearly all actives have a fitted effect of over 50% in size
Procedure, shortened: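 HepG2 cells (600/well) mixed with RealTime-Glo MT reagent, settled 5 h at 37 C/5% CO2 before compound addition. Nonlytic NanoLuc luminescence from viable-cell prosubstrate reduction read repeatedly during 40 h treatment at 37 C.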

[8] = A CellTox Green Cytotoxicity Assay to monitor cytotoxicity in HEK293 cells - 40 hour (AID 1224871); note: nearly all actives have a fitted effect of over 45% in size; note: potency is the fitted concentration of half-maximal effect
Procedure, shortened: as §1

[9] = qHTS assay to identify small molecule agonists of H2AX - cell viability counter screen (AID 1224847; calls by dose curve; note: nearly all actives have a fitted effect of over 30% in size; note: potency is the fitted concentration of half-maximal effect)
Procedure, shortened: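 Cytotoxicity counter screen in wild-type CHO-K1 cells: a 3 hr compound treatment at 37C across 15 concentrations, followed by CellTiter-Glo luminescence to gauge viable cells.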

[10] = qHTS RealTime-Glo MT Cell Viability Assay in HepG2 cells - 24 hour (AID 1224867); note: nearly all actives have a fitted effect of over 50% in size
Procedure, shortened: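 Cells + NanoLuc/prosubstrate dispensed (600 cells/well) → 5 h at 37 C/5% CO2 → compounds in DMSO transferred → 40 h incubation at 37 C, luminescence read at 0, 8, 16, 24, 32, 40 h.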
% is set by controls: 0 for no effect and ±100 for the full control effect.

Brc1c(Br)c(Br)c(Oc2c(Br)c(Br)c(Br)c(Br)c2Br)c(Br)c1Br
inactive: activation (H2AX phosphorylation) [1] -7.06% [at 31.6 µM] | activation [2] 0.0203% [at 15.8 µM] | activity, negative = inhibition [3] 6.83% [at 19 µM] | activity change, positive = activation [4] 3.27% [at 19 µM] | activity change, negative = cytotoxic [5] 5.03% [at 15.8 µM] | cytotoxicity [6] -1.03% [at 15.8 µM] | activity change, negative = cytotoxic [7] -6.21% [at 15.8 µM] | cytotoxicity increase [8] 1.02% [at 15.8 µM]

CN(CCCC(=O)c1cccnc1)N=O
inactive: Potency [1] | outcome [2] | Potency [9] | Potency [10] | Potency [5] | Potency [6] | Potency [8]

CN(C)[C@@H]1C(=O)C(C(N)=O)=C(O)[C@@]2(O)C(=O)C3=C(O)c4c(O)ccc(Cl)c4[C@@](C)(O)[C@H]3C[C@@H]12
inactive: Potency [1] | outcome [2] | Potency [9] | Potency [10] | Potency [6] | Potency [7] | Potency [8]

COc1ccc([N+](=O)[O-])cc1O
inactive: Potency [1] | outcome [2] | Potency [9] | Potency [10] | Potency [5] | Potency [6] | Potency [8]

NC(=O)c1ccc(N)nc1
inactive: Potency [1] | outcome [2] | Potency [10] | Potency [6] | Potency [7] | Potency [8]

Cc1cccc(OP(=O)(Oc2cccc(C)c2)Oc2cccc(C)c2)c1
inactive: Potency [1] | outcome [2] | Potency [10] | Potency [5] | Potency [6] | Potency [7] | Potency [8]

NC(=O)CCl
inactive: Potency [1] | outcome [2] | Potency [9] | Potency [10] | Potency [5] | Potency [6] | Potency [8]

BrCBr
inactive: Potency [1] | outcome [2] | Potency [9] | Potency [10] | Potency [5] | Potency [6] | Potency [8]

Clc1ccc(Oc2ccccc2)cc1
inactive: Potency [1] | outcome [2] | Potency [10] | Potency [5] | Potency [6] | Potency [7]

FC(F)(F)c1cccc(C2=CCN(CCc3ccc4ccccc4c3)CC2)c1
inactive: Potency [1] | outcome [2] | Potency [3] | activity change, positive = activation [4] -0.643% [at 42.5 µM] | Potency [10] | Potency [5] | Potency [6] | Potency [8]

Cn1[nH]nnc1=S
inactive: Potency [1] | outcome [2] | Potency [10] | Potency [5] | Potency [6] | Potency [7] | Potency [8]

C[C@@H]1O[C@@H](O[C@@H]2C=C3CC[C@@H]4[C@H](CC[C@]5(C)[C@@H](c6ccc(=O)oc6)CC[C@]45O)[C@@]3(C)CC2)[C@H](O)[C@H](O)[C@H]1O
active: Potency [3] 0.0335 µM | Potency [5] 0.0213 µM
inactive: Potency [1] | outcome [2] | activity change, positive = activation [4] -58.9% [at 42.5 µM] | Potency [10] | Potency [6] | Potency [7] | Potency [8]

Oc1ccccc1Br
inactive: Potency [1] | outcome [2] | Potency [9] | Potency [5] | Potency [6] | Potency [7] | Potency [8]

COS(=O)(=O)c1ccc(C)cc1
inactive: Potency [1] | outcome [2] | Potency [9] | Potency [10] | Potency [5] | Potency [6] | Potency [8]

ClC(Cl)=C(Cl)Cl
inactive: Potency [1] | outcome [2] | Potency [9] | Potency [10] | Potency [5] | Potency [6] | Potency [7] | Potency [8]

Cc1cc(Cl)ccc1O[C@H](C)C(=O)O
inactive: Potency [1] | outcome [2] | Potency [9] | Potency [10] | Potency [5] | Potency [6] | Potency [8]

O=C(O)COc1nc(Cl)c(Cl)cc1Cl
inactive: Potency [1] | outcome [2] | Potency [9] | Potency [10] | Potency [7]

Nc1ccc([N+](=O)[O-])cc1Cl
inactive: Potency [1] | outcome [2] | Potency [10] | Potency [5] | Potency [6] | Potency [7] | Potency [8]

Oc1cccc(-c2ccccc2)c1
inactive: Potency [1] | outcome [2] | Potency [3] | Potency [10] | Potency [6] | Potency [7] | Potency [8]

N#Cc1ccc(O)cc1
inactive: Potency [1] | outcome [2] | Potency [9] | Potency [10] | Potency [5] | Potency [6] | Potency [7] | Potency [8]

CC(C)CCCCCCCOP(=O)(Oc1ccccc1)Oc1ccccc1
inactive: Potency [1] | outcome [2] | activity change, positive = activation [4] -16.8% | Potency [10] | Potency [6] | Potency [7] | Potency [8]

O=[N+]([O-])c1cc(Cl)ccc1Cl
inactive: Potency [1] | outcome [2] | Potency [10] | Potency [5] | Potency [6]

CCOC(=O)c1ccccc1S(=O)(=O)NC(=O)Nc1nc(Cl)cc(OC)n1
inactive: Potency [1] | outcome [2] | Potency [9] | Potency [10] | Potency [7]

CCCOCC(=Nc1ccc(Cl)cc1C(F)(F)F)n1ccnc1
active: Potency [9] 101 µM | Potency [5] 48.9 µM | Potency [8] 48.9 µM
inactive: Potency [1] | outcome [2]

CCN
inactive: Potency [1] | outcome [2] | Potency [9] | Potency [10] | Potency [5] | Potency [6] | Potency [8]

ClCc1ccc(Cl)cc1Cl
inactive: Potency [1] | outcome [2] | Potency [9] | Potency [10] | Potency [6] | Potency [7]

COP(=O)(OC)SCn1c(=O)oc2cc(Cl)cnc21
inactive: Potency [1] | outcome [2] | activity change, positive = activation [4] -27.7% | Potency [10] | Potency [6] | Potency [7]

Source: PubChem BioAssay (Tox21)
